NR5A2 inv ag: LRH-1 (NR5A2) inverse agonists, primary screen, cell-based, luminescence, HEK293T, StAR-luciferase reporter. Nuclear receptor subfamily 5 group A member 2 (Homo sapiens), O00482. LRH-1 transfected, 24 h. inhibition, % at 3.6 µM. 360,000 compounds, 0.13% hits. AID 602396, 2012;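 active = inhibition above the mean inhibition of all tested compounds plus 3 SD, cut at about 73% in these data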;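 also: 0% = DMSO wells and 100% = reporter-only cells lacking LRH-1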
NR2F2 inh: NR2F2 transcriptional activity inhibitors, primary screen, cell-based, luciferase reporter, HEK293T, luminescence; COUP transcription factor 2 (Homo sapiens), P24468; HEK293T NGFI-A luciferase reporter; inhibition, % at 8.6 µM; 370,000 compounds, 0.7% hits; AID 686940, 2013;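 active = inhibition above a per-plate cutoff, mean inhibition of test wells between control levels plus 3 SD, cut at about 38% in these data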;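 also: cells cotransfected with COUP-TFII expression vector driving the NGFI-A reporter; 0% = median of COUP-TF2 test wells and 100% = reporter-only cells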
Gli-Sufu block: Gli-Sufu pathway antagonists, primary screen, luciferase luminescence, Sufu-KO-LIGHT cells, uHTS. 340,000 compounds, 0.74% hits. AID 588413, 2011. inhibition, % at 5 µM. Sufu-KO-LIGHT fibroblasts, Gli luciferase reporter luminescence;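 active = inhibition above about 55%, limit read from the data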;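 also: 0% = DMSO-treated cells and 100% = wells with medium but no cells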
NCOA1 inh: SRC1 coactivator transcriptional activity inhibitors, primary screen, cell-based, luminescence. Nuclear receptor coactivator 1 (Homo sapiens), Q15788. HEK293 GAL4-SRC1 luciferase reporter. inhibition, % at 3.6 µM. 360,000 compounds, 0.12% hits. AID 588354, 2011;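 active = inhibition above the campaign mean plus 3 SD, with each screening campaign given its own cutoff, cut at about 60% in these data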;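 also: 0% = DMSO treated cells and 100% = gossypol at 36 µM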
NCOA2 inhibitor: inhibition of GAL4-SRC2 driven luciferase reporter, primary screen, SRC2 inhibitor project, cell-based, luminescence; AID 651957, 2012; HEK293 GAL4-SRC2 luciferase reporter; Nuclear receptor coactivator 2 (Homo sapiens), Q15596; inhibition, % at 9 µM; 370,000 compounds, 0.17% hits;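 active = inhibition above the mean inhibition of all tested compounds plus 3 SD, set per campaign, cut at about 52% in these data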;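 also: 0% = DMSO treated cells and 100% = cells given Gossypol at 36 µM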
NCOA3 inh: SRC3 coactivator transcriptional activity inhibitors, primary screen, cell-based, luminescence. HEK293 GAL4-SRC3 luciferase reporter. Nuclear receptor coactivator 3 (Homo sapiens), Q9Y6Q9. inhibition, % at 3.6 µM. 360,000 compounds, 0.17% hits;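 active = inhibition above a per-campaign cutoff, the mean of all compounds plus 3 SD, cut at about 60% in these data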;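 also: 0% = DMSO-treated cells and 100% = gossypol-treated cells at 36 µM; higher means less SRC3-driven luciferase light from the GAL4 reporter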
Target sequence (Q9Y6Q9 whole entry, looked up, the tested form may be a part): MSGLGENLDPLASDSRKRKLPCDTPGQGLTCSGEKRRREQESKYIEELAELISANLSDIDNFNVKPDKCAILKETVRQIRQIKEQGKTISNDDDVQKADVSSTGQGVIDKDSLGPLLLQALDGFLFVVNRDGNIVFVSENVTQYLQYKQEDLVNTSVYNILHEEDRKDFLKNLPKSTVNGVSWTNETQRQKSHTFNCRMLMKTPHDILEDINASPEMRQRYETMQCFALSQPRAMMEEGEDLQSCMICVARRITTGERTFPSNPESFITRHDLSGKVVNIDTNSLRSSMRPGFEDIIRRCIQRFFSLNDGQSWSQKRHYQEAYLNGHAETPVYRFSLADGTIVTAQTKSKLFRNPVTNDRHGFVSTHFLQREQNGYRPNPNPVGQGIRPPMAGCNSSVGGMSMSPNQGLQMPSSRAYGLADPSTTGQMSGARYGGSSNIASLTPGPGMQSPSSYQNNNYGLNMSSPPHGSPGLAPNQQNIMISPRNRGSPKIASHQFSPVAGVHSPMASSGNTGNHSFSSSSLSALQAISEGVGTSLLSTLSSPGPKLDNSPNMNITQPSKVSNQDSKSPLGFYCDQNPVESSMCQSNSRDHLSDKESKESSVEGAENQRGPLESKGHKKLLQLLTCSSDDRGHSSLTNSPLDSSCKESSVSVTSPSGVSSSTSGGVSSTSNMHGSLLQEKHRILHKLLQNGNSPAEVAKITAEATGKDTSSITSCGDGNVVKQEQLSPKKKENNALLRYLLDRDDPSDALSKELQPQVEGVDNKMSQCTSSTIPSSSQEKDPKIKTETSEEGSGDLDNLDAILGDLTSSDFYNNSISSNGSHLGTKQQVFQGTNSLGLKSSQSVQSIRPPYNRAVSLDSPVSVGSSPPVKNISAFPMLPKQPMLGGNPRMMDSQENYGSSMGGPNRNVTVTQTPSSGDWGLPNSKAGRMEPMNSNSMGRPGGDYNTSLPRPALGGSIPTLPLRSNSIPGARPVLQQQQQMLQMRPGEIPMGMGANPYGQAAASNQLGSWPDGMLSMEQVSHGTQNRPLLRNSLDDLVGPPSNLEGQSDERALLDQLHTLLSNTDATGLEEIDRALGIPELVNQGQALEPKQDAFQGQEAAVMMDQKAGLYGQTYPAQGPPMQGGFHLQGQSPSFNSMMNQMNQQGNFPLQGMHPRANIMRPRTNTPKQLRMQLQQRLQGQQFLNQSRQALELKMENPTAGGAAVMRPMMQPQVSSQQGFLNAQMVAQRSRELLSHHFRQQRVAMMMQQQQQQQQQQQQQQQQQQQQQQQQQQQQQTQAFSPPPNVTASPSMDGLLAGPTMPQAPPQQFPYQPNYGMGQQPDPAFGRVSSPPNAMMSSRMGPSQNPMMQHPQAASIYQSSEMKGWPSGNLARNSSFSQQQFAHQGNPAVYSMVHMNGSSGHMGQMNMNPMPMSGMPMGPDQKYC
Gal4-VP16 ctr: Gal4-VP16 luciferase reporter inhibitors, counter-screen for COUP-TFII antagonist project, cell-based, luminescence, HEK293; shares compounds with NR2F2 inh; inhibition, % at 8.5 µM; 2,500 compounds, 25% hits; AID 687007, 2013; in the data active = inhibition above about 13%
COUP-TFII conf: NR2F2 transcriptional activity inhibitors, confirmation, cell-based, luciferase reporter, HEK293, triplicate. shares compounds with NR2F2 inh. 2,500 compounds, 45% hits. inhibition, % at 8.5 µM. HEK293 NGFI-A luciferase reporter, luminescence;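 active = mean inhibition over three repeats above a set limit taken from the earlier primary screen, cut at about 38% in these data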;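 also: 100% = cells given the luciferase reporter alone without the COUP-TF2 vector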
* = called active by the depositor; · = no result given. Shown are actives, neighbours in structure and some others; about 1.3% of the full set was active somewhere.

SMILES | NR5A2 inv ag | NR2F2 inh | Gli-Sufu block | NCOA1 inh | NCOA2 inhibitor | NCOA3 inh | Gal4-VP16 ctr | COUP-TFII conf
Cc1cc(C)nc(N2CCN(C(=O)CSc3nc4ccccc4nc3N3CC(C)OC(C)C3)CC2)n1 (stereo not drawn) | · | -1.7 | · | · | -14.8 | · | · | ·
O=C1CC(c2ccc3c(c2)OCCO3)Oc2ccc([N+](=O)[O-])cc21 (stereo not drawn) | 42.9 | 42.1* | 28.5 | 56.7 | -1.0 | 53.0 | 20.0* | 67.3*
COc1ccccc1N1CCN(Cc2cc(Br)c(O)c3ncccc23)CC1 | 72.7* | 46.6* | 57.6* | 45.9 | 28.2 | 53.6 | 1.7 | 15.5
COc1ccc(OC)c(S(=O)(=O)N2CCCCC2C(=O)N2CCN(c3ccccc3F)CC2)c1 (stereo not drawn) | · | -4.1 | · | · | 8.6 | · | · | ·
O=C(Nc1ccc(CN2CCOCC2)cc1)c1ccc(-c2cccc(Cl)c2)o1 | -9.0 | 61.5* | 14.1 | 2.7 | -2.7 | 15.7 | -18.3 | -6.4
CCc1ccc(CN(C)C(=O)c2cc(COc3c(F)cccc3F)on2)cc1 | -9.3 | -1.2 | -2.9 | 11.6 | -13.5 | 6.4 | · | ·
COc1cccc(C(C)(O)c2nc(-c3ccc(N(C)C)cc3)cs2)c1 (stereo not drawn) | 10.1 | 54.7* | · | 13.2 | 15.1 | -9.1 | -21.5 | 34.5
O=C(c1cccc(F)c1F)N(Cc1ccccn1)CC1CCCO1 (stereo not drawn) | · | -0.2 | · | · | 10.2 | · | · | ·
COc1cccc(C(C)(O)c2nc(-c3ccccc3)cs2)c1 (stereo not drawn) | 16.2 | 21.4 | · | 10.8 | 0.2 | 3.2 | · | ·
CCOC(=O)C1CCN(S(=O)(=O)c2ccc3c(c2)N(C(C)=O)CC(C)S3)CC1 (stereo not drawn) | 14.2 | 48.7* | 49.9 | 16.4 | 13.8 | 24.7 | -3.8 | 24.6
COc1cc(/C=N/Nc2nc(N3CCCC3)nc(N3CCCC3)n2)ccc1O | 14.5 | -14.2 | -0.8 | 3.4 | -0.1 | 11.5 | · | ·
C#Cc1ccc(NC(=O)C2(C)CCN2C(=O)Cc2ccc(C(C)C)cc2)cc1 (stereo not drawn) | 31.7 | 56.9* | · | 23.7 | 19.1 | 9.9 | 5.6 | 47.2*
O=C(CCCSc1ccccc1)Nc1ccc(Cl)c(S(=O)(=O)N2CCOCC2)c1 | 3.2 | 39.5* | 7.5 | 6.3 | 13.8 | 4.2 | 11.6 | 25.5
COc1ccc(NC(=O)c2cc3c(s2)CCC(C)C3)cc1S(=O)(=O)N1CCOCC1 (stereo not drawn) | 22.6 | 60.2* | 28.2 | 25.1 | 12.9 | 22.4 | -16.0 | 28.1
COc1ccc(NC(=O)Cn2cc(C(C)=O)c3ccccc32)cc1 | 30.9 | 48.1* | 44.3 | 19.1 | 22.9 | 22.8 | -1.1 | 20.9
COc1ccc2c(c1)sc1nc(-c3ccccc3)cn12 | -0.6 | 46.6* | 53.8 | 5.0 | 61.2* | 12.5 | 47.4* | 39.7*
CN(Cc1c(F)cccc1Cl)C(=O)c1cccc(S(=O)(=O)N2CCN(Cc3ccccc3)CC2)c1 | -6.0 | 12.6 | 7.7 | -6.5 | -4.9 | 0.0 | · | ·
O=C(/C=C\Nc1ccc2c(c1)OCO2)c1ccccn1 | -34.2 | 46.1* | -6.4 | 12.1 | 73.1* | 34.4 | 30.8* | 52.1*
Cn1c(=O)c2c(nc(NCCO)n2CCc2ccccc2)n(C)c1=O | -4.5 | 21.4 | 15.1 | 12.6 | 15.7 | 22.1 | · | ·
CCN(CC)c1c2c(nc3ncnn13)CCCC2 | · | 2.6 | · | · | 1.2 | · | · | ·
Nc1cc(S(=O)(=O)c2ccc(N3CCCCC3)c(N)c2)ccc1N1CCCCC1 | 1.1 | 42.5* | · | -0.5 | 1.4 | 2.2 | 5.4 | 22.1
CCc1ccc(-c2nnn(CCC(=O)OC)n2)cc1 | 23.1 | 56.7* | 30.1 | 26.5 | 76.4* | 25.5 | 60.3* | 50.3*
Cc1cc(/C=C2\SC(=S)N(C)C2=O)c(C)n1-c1ccc(O)cc1 | 72.1 | 83.6* | -26.8 | 80.2* | 72.6* | 80.6* | 68.2* | 98.5*
Cc1ccc(C(=O)Sc2cccccc2=O)cc1 | 61.4 | 48.7* | 75.0* | 0.8 | 94.1* | 74.9* | 89.0* | 91.8*
S=C(Nc1ccc(Nc2ccccc2)cc1)Nc1ccccn1 | 8.2 | 39.0* | 34.7 | -20.9 | -24.0 | 17.9 | -30.2 | 16.1
SMILES | NR5A2 inv ag | NR2F2 inh | Gli-Sufu block | NCOA1 inh | NCOA2 inhibitor | NCOA3 inh | Gal4-VP16 ctr | COUP-TFII conf
COc1ccc(CCNc2ncnc3sc(C)cc23)cc1OC | 46.4 | 79.1* | 68.8* | 18.7 | 35.7 | 26.1 | -1.0 | 68.3*
COc1ccc(C2CCC3(CCC(=O)N3CCOC(=O)NCc3ccc(Cl)cc3)CC2)cc1 (stereo not drawn) | · | 40.1* | · | · | 23.0 | · | 1.8 | 16.1
O=C(COc1ccc2ccccc2c1Br)Nc1ccncc1 | -19.2 | 50.6* | -1.7 | -86.0 | -17.8 | -29.0 | -79.0 | -2.3
COc1ccc(NC(=O)CSc2ncccc2C(=O)OC(C)C)cc1OC | 10.4 | 58.4* | 41.8 | 2.1 | 22.8 | -3.3 | -3.0 | 27.6
Cc1ccc(S(=O)(=O)c2nc(-c3ccco3)oc2NCC2CCCO2)cc1 (stereo not drawn) | 2.3 | 0.4 | -6.4 | -2.1 | -7.6 | 9.2 | · | ·
Nn1c(SCC(=O)N2CCOCC2)nnc1-c1n[nH]c2c1CCC2 | · | 7.8 | · | · | -5.5 | · | · | ·
COc1ccccc1N1CCN(C(=O)C2CCCN(S(=O)(=O)c3ccc4c(c3)CCCN4C(C)=O)C2)CC1 (stereo not drawn) | 10.3 | 44.4* | 41.4 | 20.5 | 20.9 | 34.2 | -11.8 | 26.8
CN(C)c1ccc(NC(=S)OC2CCC23CCC(c2ccccc2)CC3)cc1 (stereo not drawn) | · | -4.1 | · | · | 10.8 | · | · | ·
COc1ccc(CN(CCN2CCOCC2)C(=O)c2ccc(F)cc2Cl)cc1OC | · | 1.7 | · | · | 12.3 | · | · | ·
c1cc2c(cc1C1=NNC(=NC3CC3)SC1)OCCO2 | 24.7 | 46.5* | 77.1* | 56.6 | 60.7* | 65.8* | 52.4* | 75.8*
CCN1/C(=C/c2ccc3cc(C)ccc3[n+]2CC)Sc2cc(C)ccc21 | 56.8 | 63.4* | 90.2* | 19.9 | -18.3 | 35.6 | 8.6 | 53.2*
O=C(NC1CCCC1)C1(C(=O)C2CC2)CC(c2ccccc2C(F)(F)F)=NO1 (stereo not drawn) | · | -3.4 | · | · | -29.6 | · | · | ·
COc1ccc(N=Nc2cc(C)ccc2O)cc1 | -140.3 | -52.8 | -74.5 | -151.0 | -66.8 | -66.3 | · | ·
